# Artemis inh: Artemis endonuclease inhibitors, primary screen, biochemical, fluorescence intensity, FAM/BHQ-1 hairpin substrate. recombinant Artemis, quenched FAM hairpin cleavage fluorescence. inhibition, % at 10 µM. hit rate 0.78% among 30,000;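 active = at 10 µM dose, at least 30% inhibition, measured as corrected fluorescence normalized to stimulator and neutral control wells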
# An asterisk follows results filed as active. This is one part of a sample in which hits are shown more often than they occur.
SMILES,Artemis inh
O=C(COC(=O)Cc1ccccc1)Nc1ncc(Cl)cc1Cl,-12.5
CC(Cc1ccccc1Sc1ccccc1O)N(C)C (stereo not given),-3.4
Cc1cc(NC(=O)COC(=O)c2c(C)nn(Cc3ccccc3Cl)c2C)no1,88.5*
CN(C)C1(c2nnnn2CCOC(=O)Nc2ccc(Cl)cc2)CCCCC1,8.3
N=C(N)c1c(O)n(C2CCCCC2)c(=O)n(C2CCCCC2)c1=O,4.7

# Screening results deposited in PubChem by Sanford-Burnham Center for Chemical Genomics.
